# sPLA2-III inh: Inhibits HGIII-sPLA2 liposome hydrolysis, primary screen | QFRET BODIPY PC-A2 liposome hydrolysis, fluorescence | inhibition, % at 12.2 µM | 370,000 compounds, 0.56% hits | AID 743126 | Q9NZ20;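 active = inhibition above mean plus 3 SD of compounds lying within the high and low control bounds, cut at about 19% in these data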;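 note: 0% = median of test compound wells and 100% = no enzyme DMSO wells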
# PLC-beta3 inh: inhibitors of human phospholipase C beta3; Purified PLC-beta3, fluorogenic substrate, fluorescence; inhibition, % at 12.2 µM; AID 720704; Q01970; 370,000 compounds, 0.18% hits; in the data active = inhibition above about 11%;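 note: 0% = median of compound wells on plate and 100% = full blocker control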
# Target sequence (Q01970 whole entry, looked up): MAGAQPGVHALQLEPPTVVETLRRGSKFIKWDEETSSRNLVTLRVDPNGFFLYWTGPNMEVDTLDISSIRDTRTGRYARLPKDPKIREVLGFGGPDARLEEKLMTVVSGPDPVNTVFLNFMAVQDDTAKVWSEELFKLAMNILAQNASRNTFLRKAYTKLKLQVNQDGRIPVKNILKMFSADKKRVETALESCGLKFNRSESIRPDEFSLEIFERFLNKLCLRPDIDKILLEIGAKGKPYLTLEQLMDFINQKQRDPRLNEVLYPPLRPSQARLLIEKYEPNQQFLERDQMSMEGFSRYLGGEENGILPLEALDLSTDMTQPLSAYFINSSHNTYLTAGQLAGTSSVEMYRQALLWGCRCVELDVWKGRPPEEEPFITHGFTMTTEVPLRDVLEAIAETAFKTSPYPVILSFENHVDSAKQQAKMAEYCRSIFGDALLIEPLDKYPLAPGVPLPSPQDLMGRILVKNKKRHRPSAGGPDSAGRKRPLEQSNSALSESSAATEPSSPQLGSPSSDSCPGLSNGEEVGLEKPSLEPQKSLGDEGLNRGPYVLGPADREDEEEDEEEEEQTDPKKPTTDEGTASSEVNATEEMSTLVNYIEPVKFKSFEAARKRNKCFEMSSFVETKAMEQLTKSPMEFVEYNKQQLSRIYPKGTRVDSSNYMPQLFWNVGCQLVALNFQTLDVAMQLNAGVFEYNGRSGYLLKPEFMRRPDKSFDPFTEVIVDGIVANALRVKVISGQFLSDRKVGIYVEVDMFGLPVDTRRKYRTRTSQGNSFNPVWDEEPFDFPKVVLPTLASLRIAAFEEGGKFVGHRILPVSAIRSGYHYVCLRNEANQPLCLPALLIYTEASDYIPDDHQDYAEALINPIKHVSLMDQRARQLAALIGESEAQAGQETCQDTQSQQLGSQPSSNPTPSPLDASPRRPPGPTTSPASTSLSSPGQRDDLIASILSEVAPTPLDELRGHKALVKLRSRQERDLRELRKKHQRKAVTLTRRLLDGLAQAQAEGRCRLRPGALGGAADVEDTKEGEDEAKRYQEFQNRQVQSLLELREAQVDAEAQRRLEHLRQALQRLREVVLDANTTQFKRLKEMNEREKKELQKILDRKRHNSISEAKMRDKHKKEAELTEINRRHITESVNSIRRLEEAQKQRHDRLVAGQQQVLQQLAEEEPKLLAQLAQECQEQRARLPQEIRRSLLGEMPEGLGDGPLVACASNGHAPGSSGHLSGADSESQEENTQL
# DAGLB inh: blocks human DAGLB lipase activity. Q8NCG7. HEK293T DAGLB membrane lysate, EnzChek fluorogenic substrate. inhibition, % at 5.17 µM. 340,000 compounds, 0.059% hits; in the data active = inhibition above about 34%;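 note: 0% = enzyme with vehicle and 100% = wells lacking enzyme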
# PLCg1 inh: inhibitors of human phospholipase C gamma1; 370,000 compounds, 0.84% hits; AID 720700; P19174; purified PLC-gamma1, fluorogenic substrate, fluorescence; inhibition, % at 12.2 µM; in the data active = inhibition above about 9.5%
# sPLA2 confirm: human GIII-sPLA2 inhibition, confirmation; shares compounds with sPLA2-III inh; 2,000 compounds, 34% hits; inhibition, % at 12.2 µM; recombinant hGIII-sPLA2, BODIPY PC-A2 QFRET fluorescence; AID 743280;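 active = mean inhibition across triplicates above the hit cutoff set in the earlier primary screen, cut at about 19% in these data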;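 note: 0% = enzyme with DMSO and 100% = DMSO wells lacking enzyme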
# 535nm interf: 535nm fluorescence interference, HGIII-sPLA2 counter-screen. shares compounds with sPLA2-III inh. BODIPY FL product fluorescence interference, QFRET. inhibition, % at 12.2 µM. 2,000 compounds, 8.5% hits. AID 743282;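 active = average inhibition above the solvent-only control mean plus 3 SD, cut at about 6% in these data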;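 note: 0% = DMSO with substrate plus product and 100% = DMSO with substrate alone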
# 535nm interf DR: counter-screen for HGIII-sPLA2 inhibitors: 535nm fluorescence interference, dose response; shares compounds with sPLA2-III inh; BODIPY FL product fluorescence interference, cell-free; IC50, µM; 240 tested, under 10 active;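 active = IC50 at or below 10 µM; inactive = IC50 above 10 µM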
# Numbers without * were called inactive; i = inactive; . = no result given. This is a sample that favours compounds with a hit; in the whole collection about 1.5% have one here.
SMILES,sPLA2-III inh,PLC-beta3 inh,DAGLB inh,PLCg1 inh,sPLA2 confirm,535nm interf,others
CCOC(=O)C1CCCN(S(=O)(=O)c2cc3c(cc2Br)CCN3C(=O)CC)C1 (stereo not drawn),-1.5,2.2,.,-0.7,.,.,
COc1ccc(/C=C(\C#N)c2nc3ccc(C)cc3[nH]2)cc1Oc1ccc(C(F)(F)F)cc1[N+](=O)[O-],19.7*,-19.5,-2.9,-12.1,-5.2,-12.7,
O=C(NNC(=S)Nc1ccccc1)c1ccc2ncccc2c1,24.0*,-7.3,0.8,-2.5,30.2*,-2.9,535nm interf DR=>122
O=C(C1CCN(c2cncnc2)CC1)N1CCOCC1,6.4,-5.0,.,-8.4,.,.,
CCOC(=O)N1CCN(C(=O)C[C@H]2C(=O)N(Cc3ccc(OC)cc3)C3=CCCCC[C@@]32C(=O)OC)CC1,-6.2,-3.2,.,-1.6,.,.,
Cc1ccc(-n2c(SC/C=C/c3ccccc3)nnc2-c2cccs2)cc1,-12.7,-0.9,.,-2.1,.,.,
COC(=O)[C@H](C)NC(=O)[C@@H]1CC=C[C@@H]2CCN(CCc3ccccc3)C(=O)[C@@H]21,-0.6,-1.1,.,-2.8,.,.,
CCCCNC(=O)C1(C(=O)C2CC2)CC(c2ccccc2C(F)(F)F)=NO1 (stereo not drawn),0.2,1.0,.,-1.9,.,.,
CCN(C(=O)[C@@H](C)[C@@H](O)c1ccc(C(C)=O)cc1)c1ccccc1,9.0,1.2,.,4.3,.,.,
O=C(NC1CCCc2c1cnn2-c1ccc(F)cc1F)c1cccs1 (stereo not drawn),0.1,3.3,.,-0.6,.,.,
CCCNC(=S)N1CCC(C(=O)c2ccc(OC)cc2)CC1,21.3*,0.3,1.1,6.4,13.5,-6.8,
CCC(C)[C@@H](C(=O)NCC1CCC(C(=O)O)CC1)n1nnc2ccccc2c1=O (stereo partly drawn),19.7*,0.2,-1.5,4.0,2.2,-4.3,
COC(=O)C1=C(C)N(Cc2ccc(C(F)(F)F)cc2)C(=NCc2ccccc2)NC1c1ccc(Cl)cc1 (stereo not drawn),2.3,-4.1,.,4.3,.,.,
CCN(CC)CC(=O)Nc1cc(N(C)C)nc2ccccc12,19.5*,-19.3,-2.7,-15.6,10.7,-10.2,
O=[N+]([O-])c1cnc2ccccc2c1Sc1ccccc1,6.3,0.5,.,-3.9,.,.,
O=C(CCNC(=O)c1ccccc1Cl)Nc1cccc(C(F)(F)F)c1,-5.6,4.1,-1.8,1.2,.,.,
O=C(c1ccccc1[N+](=O)[O-])N1N=C(c2ccccc2)CC1(O)C(F)(F)F (stereo not drawn),-6.6,-2.3,0.2,-0.9,.,.,
Cc1cccc(-n2c(-c3ccoc3C)n[nH]c2=S)c1,19.9*,-3.8,-1.2,0.5,35.6*,-0.8,535nm interf DR=>122
Cc1cccc(C)c1NC(=O)c1cccc2c1-c1ccccc1C2=O,21.6*,-1.8,-2.8,1.2,3.8,-5.4,
C/C(CC(C)(C)C1CCCCC1)=N\NC(N)=S,20.2*,-2.1,-3.0,3.9,19.4*,-3.5,
O=C(Nc1ccccc1)Nc1ccc(F)c([N+](=O)[O-])c1,-17.6,3.6,-2.5,5.6,.,.,
CCN(CC)C(=O)c1ncn2c1c(=O)[nH]c1ccccc12,19.5*,3.9,0.6,3.4,5.7,-1.8,
CCn1cnc2sc(C(=O)O)c(C)c2c1=O,-0.4,-0.6,-2.2,-1.3,.,.,
CNc1ccccc1C(=O)OCC(=O)N(CCOC)c1c(N)n(CC(C)C)c(=O)[nH]c1=O,19.5*,i,0.8,i,10.8,-8.2,
CNC(=S)NNC(=O)c1ccccc1Cl,3.3,-2.2,.,7.4,.,.,
SMILES,sPLA2-III inh,PLC-beta3 inh,DAGLB inh,PLCg1 inh,sPLA2 confirm,535nm interf,others
Cc1ccc(/C=N/n2c(COc3ccccc3)n[nH]c2=S)o1,19.9*,-1.7,-1.6,-2.6,24.7*,2.7,
CC(CSc1nnnn1-c1ccccc1)Cn1c(N2CCCC2)nc2c1c(=O)[nH]c(=O)n2C (stereo not drawn),20.8*,3.4,1.9,6.7,-0.3,-20.8,
O=C(NNC(=S)Nc1ccc(Cl)cc1)c1ccccc1OC(F)F,23.6*,-1.3,4.1,3.7,28.0*,8.5*,
Cc1ccccc1C(=O)NC1CCCCN(Cc2cccc(C(F)(F)F)c2)C1=O (stereo not drawn),6.7,-2.0,.,1.9,.,.,
COc1ccc2c(c1)OC[C@H]1[C@H]2N2C(=O)c3cc(OC)ccc3NC(=O)[C@@]2(C)[C@H]1c1ccccc1,37.3*,-6.5,-2.2,-3.0,27.2*,-18.6,
CCCCNC(=O)C1c2ccccc2OCC(=O)N1CC(F)(F)F (stereo not drawn),20.3*,-1.8,.,3.2,-4.7,-6.2,
FC(F)(F)Oc1ccc(Cn2ccc3ccc(-c4ccc5ccn(Cc6ccc(OC(F)(F)F)cc6)c5c4)cc32)cc1,-7.0,-69.3,.,-58.2,.,.,
Cc1n[nH]c(=S)n1/N=C/c1ccccc1OCc1ccc(Cl)cc1Cl,19.5*,0.6,-2.3,1.0,17.4,4.8,
C=CCNC(=S)NNC(=O)CSc1nc2ccccc2s1,30.2*,-3.4,0.0,-0.5,19.7*,0.0,
S=C(/N=c1/sccn1Cc1ccccc1)NC1CC1,19.7*,-9.8,-0.2,-2.0,17.8,-5.6,
O=C(NNC(=S)Nc1cccc(C(F)(F)F)c1)c1cccc(Cl)c1,24.3*,-20.1,4.6,-11.7,33.3*,6.5*,
CCC1=NN(C(=O)c2ccccc2[N+](=O)[O-])C(O)(c2ccccc2)C1 (stereo not drawn),22.7*,4.2,0.4,-3.5,6.7,-1.2,
Cc1ccc(OC(=O)c2sc(Cl)nc2C)cc1C,21.5*,2.0,-3.7,4.3,0.0,-6.2,
Cc1ccc(CNC(=O)C2COc3ccccc3O2)cc1 (stereo not drawn),7.9,4.0,-6.8,5.4,.,.,
O=C(OCC#CCSc1nnc(-c2cccc3ccccc23)o1)c1cccc(F)c1,0.9,-1.7,.,-1.1,.,.,
COCCCNCCCCSc1ccc(Cl)cc1,21.6*,-0.7,-3.4,8.3,-7.9,-26.7,
COc1cc(-c2n[nH]c(=S)n2-c2cccc(C(F)(F)F)c2)cc(OC)c1OC,25.5*,-3.9,-1.1,0.6,24.6*,-1.0,
O=S(=O)(O)c1cc(O)c(N=Nc2ccc(O)cc2O)c2ccccc12,22.8*,-4.8,32.3,1.6,18.6,4.2,
O=C(NNC(=S)Nc1cccc(C(F)(F)F)c1)c1ccccc1Cl,23.8*,-6.4,5.0,-4.4,24.1*,4.5,
CCCOC(=O)CCCCC1SCC(NC(=O)OC)C1NC(=O)OC (stereo not drawn),19.6*,0.3,5.0,-36.7,-2.2,-9.0,
Cc1sc(NC(=O)CCS(=O)(=O)c2ccccc2)c(C#N)c1C,12.0,-0.8,1.3,-1.4,.,.,
COc1cccc(CC(=O)N(Cc2ccccc2)c2ccccc2C(=O)Nc2cc(OC)ccc2OC)c1,-10.4,-29.0,.,-17.0,.,.,
Clc1ccc(-n2c(SCc3cccc4ccccc34)nnc2-c2ccccn2)cc1,-6.5,-4.9,.,-1.4,.,.,

# Compound activity (PubChem BioAssay)
